Test results: article PMC4336329 (PLoS ONE, 2015)
Hit rate of the full screen: of about 310,000 compounds, about 14,000 (4.5%) showed an effect of 50% or more. Effects have a minus sign here. The full list was thinned out, with strong results kept by preference.

Target: human ether-à-go-go-related gene (hERG) potassium channel (human, UniProt Q12809)
Assay: primary screen, population patch clamp on CHO cells stably expressing hERG; higher = less effect of the substance
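Further: peak tail current of the secondary pulse compared with the same well before compound.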

human ether-à-go-go-related gene (hERG) potassium channel, sequence (Q12809 whole entry, looked up): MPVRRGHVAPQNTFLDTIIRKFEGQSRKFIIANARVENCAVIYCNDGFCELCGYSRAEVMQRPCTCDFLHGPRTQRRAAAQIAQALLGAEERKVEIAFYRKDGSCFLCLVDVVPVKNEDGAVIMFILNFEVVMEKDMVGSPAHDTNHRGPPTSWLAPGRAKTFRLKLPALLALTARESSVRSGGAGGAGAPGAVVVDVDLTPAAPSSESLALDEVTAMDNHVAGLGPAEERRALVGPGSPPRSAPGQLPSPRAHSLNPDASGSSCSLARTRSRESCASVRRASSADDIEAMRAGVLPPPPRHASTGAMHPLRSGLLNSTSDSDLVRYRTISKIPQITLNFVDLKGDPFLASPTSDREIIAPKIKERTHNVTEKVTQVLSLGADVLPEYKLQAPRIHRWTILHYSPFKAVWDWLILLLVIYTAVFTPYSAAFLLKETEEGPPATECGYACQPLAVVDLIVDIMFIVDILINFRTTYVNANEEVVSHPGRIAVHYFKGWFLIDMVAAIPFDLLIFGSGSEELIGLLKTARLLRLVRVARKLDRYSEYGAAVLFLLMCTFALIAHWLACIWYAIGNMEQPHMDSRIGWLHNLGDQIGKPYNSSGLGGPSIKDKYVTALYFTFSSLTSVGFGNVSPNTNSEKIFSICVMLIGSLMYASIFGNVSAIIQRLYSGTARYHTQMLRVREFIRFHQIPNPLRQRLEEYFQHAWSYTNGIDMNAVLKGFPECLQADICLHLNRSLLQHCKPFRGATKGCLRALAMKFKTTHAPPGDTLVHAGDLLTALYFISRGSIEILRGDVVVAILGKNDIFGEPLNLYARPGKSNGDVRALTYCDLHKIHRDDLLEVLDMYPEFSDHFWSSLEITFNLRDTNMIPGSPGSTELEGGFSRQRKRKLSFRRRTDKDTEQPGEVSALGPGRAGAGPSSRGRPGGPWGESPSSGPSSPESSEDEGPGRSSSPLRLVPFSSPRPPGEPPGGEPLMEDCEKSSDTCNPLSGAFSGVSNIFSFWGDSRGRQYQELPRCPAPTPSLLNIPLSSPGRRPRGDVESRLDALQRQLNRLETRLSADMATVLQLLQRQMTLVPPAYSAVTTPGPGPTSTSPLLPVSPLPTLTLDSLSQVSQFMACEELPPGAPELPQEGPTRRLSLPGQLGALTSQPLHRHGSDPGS

In order of falling “hERG current change (%, negative = inhibition) at 10uM” value:
1. COC(=O)c1cccc(NC(=O)CSc2nnc(C)n2C)c1  26%
2. CC(=O)c1ccc(OCC(O)CN(C)CCOc2ccc(Br)cc2)cc1 (stereo not drawn)  23.4%
3. Cc1ccc(NS(=O)(=O)c2ccc(Br)s2)nc1  23.4%
4. COc1ccnc(Oc2ccccc2)c1C(N)=O  20.2%
5. CC(C)Cn1nc(-c2ccccc2)c2ccccc2c1=O  20.1%
6. COc1ccc(N(CC(=O)N/N=C/c2ccccc2OC)S(=O)(=O)c2ccccc2)cc1  19.9%
7. Cc1cc(C)c(NC(=O)C2CCN(C(=O)c3ccco3)CC2)c(C)c1  19.9%
8. Cc1ccc(OCCCC(=O)Nc2ccc(Br)cc2)cc1  17.2%
9. C/C(=C\c1ccccc1)CN1CCN(C)CC1  16.2%
10. CCN(Cc1ccccc1)C(=O)C1CCN(C(=O)Nc2ccccc2)CC1  14.8%
11. Cc1ccc(C)c(OCCCC(=O)Nc2nccs2)c1  12.9%
12. COc1cccc2c(=O)cc(C)n(CC(=O)Nc3ccc(Br)cc3)c12  12.8%
13. CCC(C)(C(=O)NC1CCCCC1)N(C(=O)CC1NC(=O)NC1=O)c1c(C)n(C)n(-c2ccccc2)c1=O (stereo not drawn)  12.8%
14. CCCCNC(=O)C1CCN(Cc2ccccn2)CC1  12%
15. CN(CCOc1ccccc1)CC(O)COc1ccccc1 (stereo not drawn)  10.8%
16. CCN(CC)S(=O)(=O)c1ccc(C(=O)NCCc2ccccn2)cc1  10.8%
17. CC1(C)NC(=O)N(CC(=O)N2CCCC(C(F)(F)F)C2)C1=O (stereo not drawn)  10.4%
18. O=C(COC(=O)c1cccs1)Nc1cccc(Cl)c1  10.2%
19. O=C(O)C1CCN(C(=O)c2ccco2)CC1  9.94%
20. CCOc1ccccc1NC(=O)c1cccc2c1C(=O)N(C1CCCCC1)C2  9.57%
21. COC(=O)c1ccc(CNC(=O)COC(=O)c2cc(Cl)nc(Cl)c2)cc1  8.69%
22. COc1ccc(CCNc2cc(N3CCN(C(=O)c4ccc(C)cc4)CC3)ccc2[N+](=O)[O-])cc1OC  8.2%
23. CC(C(Sc1ccccc1N)c1ccccc1)[N+](=O)[O-] (stereo not drawn)  7.82%
24. Cc1cccc(-c2nc(=S)c3c(n2Cc2ccco2)CCCC3)c1  7.14%
25. COc1cc2c(cc1NC(=O)C(C)OC(=O)/C=C/c1ccc(OC(F)F)cc1)oc1ccccc12 (stereo not drawn)  7.07%
26. CC1Oc2ccccc2N(CC(=O)NCc2ccccc2)C1=O (stereo not drawn)  6.53%
27. C/C(Cn1cnc([N+](=O)[O-])n1)=N\NC(=O)c1cccc(F)c1  6.43%
28. Cc1cc(N2C(=O)C(O)=C(C(=O)c3cccs3)C2c2cccc(Br)c2)no1 (stereo not drawn)  6.05%
29. Cc1cn(C2C=CC(CO)O2)c(=O)[nH]c1=O (stereo not drawn)  4.79%
30. CCN1CCN(C/C(C)=C/c2ccccc2)CC1  4.72%
31. CCOP(=O)(O)c1cccc(OCCOCCOc2cccc(P(=O)(O)OCC)c2)c1  4.45%
32. Cc1cc(C)c(C#N)c(SCC(=O)CC(=O)OC(C)C)n1  1.82%
33. CN(C)S(=O)(=O)c1ccc(C(=O)NCc2nc3ccccc3s2)cc1  1.24%
34. COC(=O)C(NC(=O)c1ccccc1)=C(C)C  0.816%
35. O=C(c1ccc(F)cc1)C1CCN(C(=S)Nc2ccccc2Cl)CC1  0.35%
36. COc1cc(NC(=O)CSc2nnnn2-c2ccccc2)cc(OC)c1OC  -0.308%
37. Cc1ccc(NC(=O)c2cccc(S(=O)(=O)N3CCN(c4ccccc4)CC3)c2)nc1  -1.19%
38. CCc1ccc(NC(=O)CNS(=O)(=O)c2c(C)noc2C)cc1  -2.28%
39. Cc1onc(-c2ccccc2Cl)c1C(=O)Nc1nc2ccc(S(C)(=O)=O)cc2s1  -2.5%
40. Cc1ccc(NC(=O)C2CCN(S(=O)(=O)c3ccc4c(c3)NC(=O)C(C)S4)CC2)c(C)c1 (stereo not drawn)  -3.06%
41. Cc1nn(C2CCCCC2)c(N)c1-c1ccccc1  -3.53%
42. CCOC(=O)C1=NN(c2ccccc2)C2=NC(C)=C(C(=O)OC)C(c3cccs3)N12 (stereo not drawn)  -5.66%
43. COc1cccc2c(=O)cc(C)n(CC(=O)Nc3ccc(C)c(C)c3)c12  -5.88%
44. COc1ccc(C2C(C(=O)c3sc(C)nc3C)=C(O)C(=O)N2CCN(C)C)cc1 (stereo not drawn)  -6.4%
45. CCn1c(=O)cc(SCC(=O)NCCC2=CCCCC2)c2ccccc21  -6.46%
46. CCn1c2ccccc2c2cc(NC(=O)C(=O)NCC3CCCO3)ccc21 (stereo not drawn)  -6.57%
47. COc1ccc(N2CCN(C(=O)CNC(=O)Cc3ccc(Cl)cc3)CC2)cc1  -8.38%
48. CCCNC(=S)N1CCC(C(=O)c2ccc(F)cc2)CC1  -8.84%
49. COC(=O)c1cc(Cl)c(NC(=O)/C=C/c2ccc(Cl)cc2Cl)cc1OC  -10.9%
50. O=C(c1cccc(S(=O)(=O)N2CCCC2)c1)N1CCN(c2ccccc2)CC1  -13%
51. CC1CCN(C(=O)C2CCN(CC(C)c3ccccc3)CC2)CC1.O=C(O)C(=O)O (stereo not drawn)  -13.5%
52. O=C(c1cccc(S(=O)(=O)N2CCOCC2)c1)N1CCN(c2ccccc2)CC1  -15.7%
53. N#Cc1nc(-c2ccco2)oc1N1CCN(c2cccc(Cl)c2)CC1  -16.1%
54. Cc1ccc(CNC(=O)C2CCN(C(=O)Nc3ccccc3)CC2)cc1  -16.3%
55. CC(=O)N1CCN(C(=O)c2cccc(S(=O)(=O)N3CCN(c4ccccc4)CC3)c2)CC1  -16.5%
56. CC(C)c1ccc(CN(C)CC(O)c2ccccc2)cc1.O=C(O)C(=O)O (stereo not drawn)  -18.9%
57. C1CCCCCC2(CCCCC1)OCC(CN1CCOCC1)O2 (stereo not drawn)  -20.5%
58. c1ccc(-c2nnc(-c3ccncc3)nc2-c2ccccc2)cc1  -24.5%
59. CCOC(=O)N1CCN(C/C(C)=C/c2ccccc2)CC1  -25.1%
60. Cc1ccc(C(=O)NNC(=O)c2cccc(S(=O)(=O)N3CCN(c4ccccc4)CC3)c2)cc1  -25.4%
61. O=C(c1ccc(F)cc1)C1CCN(C(=S)Nc2ccccc2)CC1  -28.8%
62. CCN(CC)C(=O)C1CCCN(C/C(C)=C/c2ccccc2)C1 (stereo not drawn)  -30.7%
63. O=C(c1cccc(S(=O)(=O)N2CCN(c3ccccc3)CC2)c1)N1CCCCCCC1  -33.4%
64. O=C(CCCc1nc2ccccc2s1)NCc1ccc(F)cc1  -37.4%
65. O=C(NCc1ccccc1)C1=C[C@H](c2coc3ccccc3c2=O)C[C@H](OCc2ccc(CO)cc2)O1  -38.1%
66. Cn1c(=NCC(O)COc2ccccc2)sc2ccccc21 (stereo not drawn)  -42.7%
67. CC(OCC(O)CN(C)CCOc1ccccc1)c1ccc(Cl)cc1 (stereo not drawn)  -43.5%
68. C=CCNC(=S)N1CCC(C(=O)c2ccc(F)cc2)CC1  -44.4%
69. Cc1ccccc1NC(=S)N1CCC(C(=O)c2ccc(F)cc2)CC1  -45%
70. COc1ccc(C(=O)C2CCN(C(=S)Nc3ccc(F)cc3)CC2)cc1  -46.9%
71. C/C(=C\c1ccccc1)CN1CCC(C(=O)N2CCCCC2)CC1.O=C(O)C(=O)O  -47.5%
72. O=C(NCc1ccc(F)cc1)C1CCN(C(=O)Nc2ccc(F)cc2)CC1  -49.2%
73. Cc1ccc(NC(=O)N2CCC(C(=O)NCc3ccc(F)cc3)CC2)cc1  -52.2%
74. O=C(c1ccc(F)cc1)C1CCN(C(=S)Nc2ccc(F)cc2)CC1  -57.2%
75. COc1cccc2c(=O)cc(C)n(CC(=O)Nc3cccc(C)c3)c12  -59.4%
76. O=C(NNC(=O)c1cccc(S(=O)(=O)N2CCN(c3ccccc3)CC2)c1)c1ccc(Cl)cc1  -59.5%
77. CN(CCOc1ccc(Cl)cc1)CC(O)c1ccccc1.O=C(O)C(=O)O (stereo not drawn)  -60.4%
78. CN(Cc1nc2ccccc2s1)C(=O)c1ccc(F)cc1  -61%
79. CC(C)CNC(=S)N1CCC(C(=O)c2ccc(F)cc2)CC1  -61.4%
80. C/C(=C\c1ccccc1)CN1CCC(C(=O)N2CCC(C)CC2)CC1.O=C(O)C(=O)O  -63%
81. CCCCNC(=O)C1CCN(C/C(C)=C/c2ccccc2)CC1.O=C(O)C(=O)O  -63%
82. CCc1ccccc1NC(=S)N1CCC(C(=O)c2ccc(F)cc2)CC1  -63%
83. CN(CCOc1ccc(Br)cc1)CC(O)c1ccccc1.O=C(O)C(=O)O (stereo not drawn)  -63.1%
84. O=C(c1cccc(S(=O)(=O)N2CCCCCC2)c1)N1CCN(c2ccccc2)CC1  -68.8%
85. CCN(Cc1ccccc1)C(=O)C1CCN(C/C(C)=C/c2ccccc2)CC1.O=C(O)C(=O)O  -70.4%
86. O=C(c1cccc(S(=O)(=O)N2CCCCC2)c1)N1CCN(c2ccccc2)CC1  -73.1%
87. CCCCN(C)C(=O)C1CCN(C/C(C)=C/c2ccccc2)CC1.O=C(O)C(=O)O  -73.4%
